Among the data in PubChem BioAssay are composite z-score values, retold here.

For this assay, the system named is wheat germ agglutinin (Triticum aestivum), Alexa647-labelled. Nature of the assay: Alexa647-WGA lectin binding to printed small molecules – biochemical, small-molecule microarray, 635/667 nm fluorescence, artefact control for SMM control-protein annotation, profiling panel (AID 1140).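 Note: score merges 667 nm feature emission with signal to noise over triplicate slides.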 As to conditions: WGA-A647 binding, 635 nm fluorescence, higher = more signal.
The compound `CC(=O)OC[C@H]1O[C@@H](ON=C[C@@H](C)[C@H](OCc2ccccc2)C(C)C)[C@H](OC(C)=O)[C@@H](OC(C)=O)[C@@H]1OC(C)=O` returned a composite z-score of -0.0716.
The value for `CN1C(=O)C2C=CC(C(O)C(c3ccccc3)c3ccccc3)N(NC(=O)OC(C)(C)C)C2C1=O` (stereo unspecified) was 1.09.
The value for `COC(=O)C1=C(C)N(Cc2ccccc2)[C@]23O[C@](C(=O)OC)(C(=O)N2[C@@H]1c1ccccc1)[C@H]1CCOC(=O)[C@H]13` was 0.84; that for `C=C(CCCC)C(=O)CC[C@@H](OC(C)=O)c1cccc(OCCO)c1` was -1.1; that for `CO[C@@H]1COC(=O)CC=C[C@@H](C)[C@@H]2C=C[C@@H](O)[C@@H](COC(=O)CC=C[C@H]1C)O2` was -0.38.
Turning to `COC(=O)[C@@]1(Cc2ccccc2)[C@H]2c3cc(C(=O)N4CCCC4)n(Cc4ccccn4)c3C[C@H]2CN1C(=O)c1ccccc1`, the composite z-score was determined as 0.236.
The value for `CCOC(=O)NN=C1C[C@@H](O)[C@@H](O)[C@@H]2[C@@H]3C(=O)N(C(C)(C)C)C(=O)[C@@H]3CC[C@@H]12` was -1.19; that for `C=CCN1C(=O)[C@]2(O[C@H](CCn3cc(CCO)nn3)[C@@H]([Si](C)(C)c3ccc(OC)cc3)[C@@H]2C)c2cc(N3CCOC3=O)ccc21` was 0.574; that for `CCOc1ccc(N2C(=O)/C(=C/C=C/c3ccccc3OC)S(=O)(=O)C2c2cccc([N+](=O)[O-])c2)cc1` (stereo unspecified) was 0.432.
The value for `O[C@@H](Cc1ccccc1)[C@H]1C2C=CCCC(c3ccccc3)=C2CN1Cc1cccc(Cl)c1` (stereo partly specified) was 0.875.
In the case of `CO[C@H]1O[C@H](CO)[C@@H](OC(=O)Nc2ccc(C#N)cc2)[C@H](OC(=O)c2cc3ccccc3[nH]2)[C@H]1OC(=O)c1cc2ccccc2[nH]1` it was 0.955.
